Hit rate of the full screen: of about 58,000 compounds, about 3,400 (5.9%) were called active. Many of the other results were omitted from the sample, so actives are more common in it than they were. A number with no mark means an inactive call.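 Rule for the calls: active = luminescence count or its row- and column-corrected plate score outside the 99.7% band of the plate's sample wells, on either side; inactive = the rest.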

The assay deals with D(1A) dopamine receptor (Homo sapiens) (UniProt P21728). In words: D1 CRE-luciferase signal change, two-sided – cell-based, HEK293 D1, dopamine EC30, D1 allosteric modulator project, primary screen (AID 641). Particulars: dopamine EC30 potentiation, at 10 µM, actives deviate in either direction.
D(1A) dopamine receptor (Homo sapiens), sequence (P21728 whole entry, looked up): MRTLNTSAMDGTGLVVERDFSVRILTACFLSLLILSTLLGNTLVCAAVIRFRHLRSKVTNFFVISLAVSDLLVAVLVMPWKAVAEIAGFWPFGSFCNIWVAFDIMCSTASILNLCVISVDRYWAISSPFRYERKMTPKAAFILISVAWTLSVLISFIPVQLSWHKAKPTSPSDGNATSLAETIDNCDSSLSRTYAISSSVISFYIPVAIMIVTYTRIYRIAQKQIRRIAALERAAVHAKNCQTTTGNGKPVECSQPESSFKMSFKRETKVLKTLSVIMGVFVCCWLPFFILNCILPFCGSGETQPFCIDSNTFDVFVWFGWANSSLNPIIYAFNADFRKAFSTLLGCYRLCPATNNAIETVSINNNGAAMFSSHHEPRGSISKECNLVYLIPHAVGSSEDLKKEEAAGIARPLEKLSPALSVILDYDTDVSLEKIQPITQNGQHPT
For the compound `CCC(=NCc1ccco1)c1c(O)n(Cc2ccccc2)c(=O)[nH]c1=O`, the B-score was 10.9 (active).

In the case of `Cc1cc(N2C(=O)C3CCCN3C2c2ccc(Cl)c(Cl)c2)no1` (stereo not given), the B-score was 1.04.

`C=Cn1ccnc1P(=S)(c1cc(N(CC)CC)ns1)c1nccn1C=C`: the B-score is -0.0508.

Turning to `CCCC(C)n1[nH]c(=O)c2c1NC(=O)CSC2c1ccc(OC)c(OC)c1` (stereo not given), the B-score is 0.346.

For `CCOC(=O)C(O)(c1ccc(NC(=O)c2ccco2)c(OC)c1)C(F)(F)F` (stereo not given), the B-score was 0.817.

As to `CCOC(=O)C(O)(c1ccc(N)c(OC)c1)C(F)(F)F` (stereo not given), the B-score is -4.69 (active).

In the case of `CCc1cccc2c(C#N)cn(CC(=O)N3CCOCC3)c12`, the B-score was -1.07.

Consider `CCOP(=S)(OCC)SCOC(=O)NCC(=O)OC`, for which the B-score is 1.46.

With `CC(=C1C(=O)c2ccccc2C1=O)N1CCN(CCN=Cc2c(O)n(C)c(=O)n(C)c2=O)CC1`, the B-score was -0.0144.

Turning to `N[C@@H](Cc1c[nH]c2ccccc12)c1nnc(SCc2c(F)cccc2Cl)o1`, the B-score is -0.133.

As to `CCCCCCN=C(CC)c1c(O)n(CCCC)c(=O)[nH]c1=O`, the B-score is 2.24.

As to `CC(=NC1CCN(Cc2ccccc2)CC1)c1c(O)n(C)c(=O)n(C)c1=O`, the B-score was 0.191.

For `Cc1ccc2c(c1)C1CN(C)CCC1N2C(=O)Cn1nnc(-c2ccccc2F)n1` (stereo not given), the B-score is -3.16 (active).

On to `CCN(CC)CCOC(=O)c1cc2cc(COC)ccc2o1`, for which the B-score was 0.407.

For `CCC(=NCCCO)c1c(O)n(-c2ccc(OC)cc2)c(=O)[nH]c1=O`, the B-score is -0.508.

These data come from PubChem BioAssay AID641 (Vanderbilt High Throughput Screening Facility, 2007).
